Measured values published in PubChem BioAssay (NCATS).
Inconclusive results are not listed. Activity calls are given as the source filed them. Calls follow the shape of the dose curve; as a rule, active = well fitted inhibition curve with a large enough effect; inconclusive = small, poorly fitted or top-dose-only effect; inactive = flat fitted curve, though single readings scatter.

System: Zika virus NS2B-NS3 protease
Assay: Primary screen GU AMC qHTS for Zika virus inhibitors (AID 1347154);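 also: 0% = no-inhibitor control and -100% = no-enzyme control; nearly all actives have a fitted effect of over 70% in size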
Conditions: Zika NS2B-NS3 unlinked protease, AMC fluorogenic substrate; series mostly up to 54.1 µM; activity change, negative = inhibition: at the top concentration
Procedure, shortened: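 Unlinked Zika NS2B hydrophilic domain/NS3 protease domain noncovalent complex (25 nM final) in 10 mM Tris-HCl pH 8.0, 0.01% Tween 20, with AMC peptide substrate. Fluorescence (ex 340, em 450 nm) change over 15 min, room temperature; percent inhibition fitted to 4-parameter Hill equation.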

Activity change, negative = inhibition, inactive:
CCOC(=O)c1c(C)[nH]c2ccc3c(c12)CN1CCc2cc(OC)ccc2[C@@H]1O3 -5.06%
COC1C(O)C(CO)OC1n1cnc2c(NC3CCCCC3)ncnc21 (centres undefined) 21.4%
CO[C@H]1C[C@@H]2CC[C@@H](C)[C@@](O)(O2)C(=O)C(=O)N2CCCC[C@H]2C(=O)O[C@H](C(C)C[C@H]2CC[C@@H](O)[C@H](OC)C2)CC(=O)[C@H](C)/C=C(\C)[C@@H](O)[C@@H](OC)C(=O)[C@H](C)C[C@H](C)/C=C/C=C/C=C/1C (some centres undefined) 5.36% [at 25.8 µM]
CCC(=O)NC1CCc2cccc(OC)c2C1 (centres undefined) 1.4%
NC(C(=O)O)[C@H](O)C(=O)O (some centres undefined) -0.61%
COc1ccc(/C=C\C(=O)Nc2ccccc2C(=O)O)cc1OC -19.1%
O=S(=O)(c1cccc2cnccc12)N1CCNCC1 6.93%
CCCCC/C=C\C/C=C\C/C=C\C/C=C\CCCC(=O)O[C@@H](CO)COC(=O)CCCCCCCCCCCCCCCCC 6.26% [at 6.83 µM]
CC[C@H](C)[C@H](NC(=O)[C@H](CCCN=C(N)N)NC(=O)[C@H](CCCN=C(N)N)NC(=O)[C@H](CC(C)C)NC(=O)[C@H](Cc1ccccc1)NC(=O)CNC(=O)CN)C(=O)N[C@@H](CCCN=C(N)N)C(=O)N1CCC[C@H]1C(=O)N[C@@H](CCCCN)C(=O)N[C@@H](CC(C)C)C(=O)N[C@@H](CCCCN)C(=O)O 11.9% [at 6.83 µM]
C=C1/C(=C\C=C2/CCC[C@]3(C)C([C@H](C)CCCC(C)(C)O)CC[C@@H]23)C[C@@H](O)C[C@@H]1O (some centres undefined) 14.5% [at 6.83 µM]
CCCC(=O)NCCc1c(I)[nH]c2ccc(OC)cc12 -2.6%
CCCCCCCCCCCCC/C=C/[C@@H](O)[C@H](CO)NC(=O)CCCCCCC 11.7% [at 6.83 µM]
CC(N)(C(=O)O)c1ccc(P(=O)(O)O)cc1 (centres undefined) -1.27%
Nc1c(S(=O)(=O)O)cc(Nc2ccc(Cl)cc2)c2c1C(=O)c1ccccc1C2=O 0.381%
CN1C/C(=C/c2ccc(B(O)O)cc2)C(=O)/C(=C/c2ccc(B(O)O)cc2)C1 -6.4%
CC1=C(/C=C/C(=C/C=C/C(C)=C/C(=O)O)c2ccc(C)cc2)C(C)(C)CCC1 -20.7%
COc1ccc2[nH]cc(CCNC(=O)C3CC3)c2c1 14.7%
OC[C@H]1O[C@@H](n2cnc3c(N[C@H]4C[C@H]5CC[C@@H]4C5)ncnc32)[C@H](O)[C@@H]1O 11.1%
NC(N)=NCCNS(=O)(=O)c1cccc2cnccc12 -1.22%
O=Nc1ccc(O)c2ncccc12 1.72%
CC(=O)OCOC(c1ccc2ccccc2c1)P(=O)(OCOC(C)=O)OCOC(C)=O (centres undefined) 15%
COc1oc(=O)c2cc(N)ccc2c1Cl 6.12%
CC(C)n1cnc2c(NCc3ccccc3)nc(NCCO)nc21 5.26%
CCCC(=O)Nc1nc2c(ncn2[C@@H]2O[C@H]3COP(=O)(O)O[C@@H]3[C@@H]2OC(=O)CCC)c(=O)[nH]1 17.1%
CCCCCCCC/C=C\CCCCCCCCOC[C@H](COP(=O)([O-])OCC[N+](C)(C)C)OC(C)=O 11.8% [at 6.83 µM]
CC(=O)NC1C(OC2OC(CC(O)C3OC([N+]4=CCC(=O)NC4=O)C(O)C3O)C(O)C(O)C2NC(=O)/C=C/CCCCCCCCC(C)C)OC(CO)C(O)C1O (centres undefined) 19.4% [at 25.8 µM]
N[C@@H](Cn1c2c(c(=O)[nH]c1=O)CCC2)C(=O)O 10%
CC12CCC3c4ccc(O)cc4CCC3C1CCC2O (centres undefined) 20.6%
CCCCCCCCCCCCCC(=O)N[C@H](C)[C@@H](O)c1ccccc1 6.45% [at 6.83 µM]
NC(N)=NCCC[C@H](NC(=O)[C@@H](N)Cc1ccc(O)cc1)C(=O)O 2.03% [at 6.83 µM]
O=c1nc2ccccc2c2n1CC(CN1CCN(c3ccccc3)CC1)N2 (centres undefined) 1.86%
C=C1CC2COC(=O)C2(Cc2ccc3ccccc3c2)C1 (centres undefined) 4.61%
O=C(O)CCc1cc(I)c(O)c(I)c1 9.07%
CC(C)c1ccc2c(c1)CC[C@H]1[C@](C)(CN)CCC[C@]21C 1%
COc1c(O)cc2oc(-c3ccc(O)cc3)cc(=O)c2c1O -18.3%

Potency, inactive:
C/C(O)=C1\C(=O)[C@@H]2[C@H]3c4c[nH]c5cccc(c45)C[C@H]3C(C)(C)N2C1=O
CC(=O)N[C@@H](CSC/C=C(\C)CCC=C(C)C)C(=O)O
O=Cc1c2[nH]c3ccccc3c2cc2[nH]c3ccccc3c12
COc1c(C=O)c(O)cc2c1C(=O)c1ccccc1C2=O
